IEC-6 tox: IEC-6 cytotoxicity, counter-screen for KLF5 inhibitors; luminescence viability; inhibition, % at 5 µM; 290,000 compounds, 0.78% hits; AID 1825;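 further: 0% = plate median of test compound wells and 100% = cytotoxic reference compound wells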
KLF5 inh: kruppel-like factor 5 inhibition; DLD-1 KLF5 promoter-luciferase reporter, luminescence; inhibition, % at 5 µM; 290,000 compounds, 0.23% hits; AID 1700;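 active means inhibition above a per-plate limit of that plate's mean compound inhibition plus 3 SD, cut at about 60% in these data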;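 further: 0% = DMSO wells and 100% = LY294002 at 200 µM; higher means less KLF5 promoter-driven luciferase light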
Ba/F3 V617F tox: loss of viability in JAK2V617F-driven Ba/F3 cells | 220,000 compounds, 1.1% hits | Ba/F3 EpoR-JAK2V617F viability, ATP luminescence | AID 1446 | inhibition, % at 5.6 µM;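 active means inhibition above the campaign mean plus 3 SD over all tested compounds, cut at about 24% in these data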;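 further: cytokine-independent growth of Ba/F3 cells driven by EpoR plus mutant JAK2; 0% = DMSO-treated cells and 100% = JAK inhibitor I control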
APP 5UTR inh: APP translation inhibition | SH-SY5Y APP 5'UTR-luciferase reporter, luminescence | inhibition, % at 2 µM | 190,000 compounds, 0.82% hits;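 active means inhibition above a set limit, derived from the sample mean plus 3 SD, cut at about 45% in these data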
BaF3 tox: reduces parental Ba/F3 cell viability, JAK2V617F counter-screen; AID 1486; CellTiter-Glo ATP luminescence; 220,000 compounds, 1.1% hits; inhibition, % at 5.6 µM;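 active means inhibition above a per-campaign cutoff, the mean inhibition of all tested compounds plus 3 SD, cut at about 27% in these data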;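 further: 0% = DMSO wells and 100% = JAK Inhibitor I control wells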
IEC-6 tox confirm: confirmation of cytotoxic compounds in rat IEC-6 intestinal epithelial cells | shares compounds with IEC-6 tox | IEC-6 rat intestinal epithelial viability, luminescence | inhibition, % at 5 µM | 1,900 compounds, 63% hits | AID 1907;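 further: 0% = vehicle and 100% = reference cytotoxic drug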
* hit, by the source's call; x = no result given. The list is not random: actives were taken first. Their share in the collection is about 1.9%. Unless noted, no stated cut-off is given here; in the data, active means inhibition above about 22%; inactive means the rest.

SMILES | IEC-6 tox | KLF5 inh | Ba/F3 V617F tox | APP 5UTR inh | BaF3 tox | IEC-6 tox confirm
O=C(NCCCCNC(=O)c1c(F)c(F)c(F)c(F)c1F)c1c(F)c(F)c(F)c(F)c1F | 1 | -9 | -2 | 0 | 1 | x
CCCCCCCn1c2c(c(=N)c3c1CCC3)CCCC2 | 38* | 59 | 100* | 22 | 88* | 37*
C1=C(CCNc2ncnc3c2[nH]c2ccccc23)CCCC1 | 39* | -35 | 73* | -25 | 63* | 24*
Cc1nn(C(=O)Cn2cc([N+](=O)[O-])cn2)c(C)c1Cl | -8 | -32 | -3 | 6 | -2 | x
O=S(=O)(c1cc(Cl)ccc1Cl)N1CCc2ccccc21 | 8 | -33 | x | x | x | x
COc1ccc(/C=C/C(=O)c2cc(F)ccc2OC(=O)c2ccccc2)cc1OC | 46* | 56 | 0 | 90* | 1 | 37*
CCCNC(=O)c1ccccc1NC(=O)c1ccc2c(c1)NC(=O)C(C)S2 (stereo not given) | 42* | 35 | x | x | x | 21
CC1(C)N=C(N)N=C(N)N1c1cccc(C(=O)O)c1 | 37* | -13 | -1 | 4 | 1 | 3
Cc1nn(-c2ccccc2)c(C)c1/C=N/NC(=O)c1cc(-c2cccc3ccccc23)n[nH]1 | 7 | -58 | 6 | 4 | 5 | x
CC1=C(C(=O)Nc2ccc(CC(=O)NCc3ccc(OC(C)C)cc3)cc2)SCCO1 | 82* | 47 | x | x | x | 60*
CC(=O)Oc1ccc2nc(-c3ccc(Br)o3)oc(=O)c2c1 | 0 | -13 | x | x | x | x
c1ccc(CCNc2ccnc3cc4ccccc4cc23)cc1 | 87* | -75 | 53* | 22 | 43* | 43*
CCCOc1ccc(S(=O)(=O)n2cc(Br)c(=O)[nH]c2=O)cc1 | -2 | -3 | 6 | 2 | 12 | x
CCOc1ccc(C)cc1S(=O)(=O)n1cnc2ccccc21 | 51* | 56 | x | x | x | 29*
COc1ccc(Cl)cc1NC(=O)CSc1nc(Nc2ccccc2)nc(N2CCOCC2)n1 | 30* | 9 | x | x | x | 12
Cc1[nH]n(-c2ccccc2)c(=O)c1/C=N/NC(=O)c1ccccc1F | 30* | -44 | x | x | x | 16
CCOc1ccc(CCNC(=O)CS(=O)Cc2nc(-c3ccc(OC)cc3)oc2C)cc1OCC (stereo not given) | -7 | -6 | x | x | x | x
O=C(CSc1nc(-c2ccco2)cc(C(F)(F)F)n1)Nc1cccnc1 | 29* | 12 | 6 | -12 | 3 | 13
O=C(Nc1ccc(Oc2ccc(NC(=O)Nc3ccccc3Cl)cc2)cc1)Nc1ccccc1Cl | 15 | 1 | -2 | x | 1 | -2
CCOc1ccc(S(=O)(=O)n2cc(F)c(=O)[nH]c2=O)cc1[N+](=O)[O-] | 55* | -2 | x | x | x | 12
O=C(Nc1nc2ccc(S(=O)(=O)N3CCCC3)cc2s1)C1CCCCC1 | 70* | 36 | 82* | 77* | 79* | 56*
COc1ccccc1NC(=O)Cn1nnc(C(=O)NCc2cccs2)c1N | 79* | 56 | x | x | x | 53*
COC(=O)[C@@H]1CCCN1C(=O)CCc1nnc(CCC2CCCCC2)o1 | 0 | -43 | -1 | -55 | 1 | x
CC1Cc2ccccc2N1C(=O)CN1CCC(C(N)=O)CC1 (stereo not given) | 3 | -2 | -3 | 15 | -3 | x
COc1ccccc1N1CCN(c2ccc(-c3ccccc3)nn2)CC1 | 62* | -51 | 72* | 90* | 74* | 59*
SMILES | IEC-6 tox | KLF5 inh | Ba/F3 V617F tox | APP 5UTR inh | BaF3 tox | IEC-6 tox confirm
Cc1cccc(N(C)S(=O)(=O)c2c(C)noc2C)c1 | 6 | -27 | x | x | x | x
Nc1sc(-c2ccccc2)cc1-c1n[nH]c(=S)n1C1CCCCC1 | 54* | 40 | 89* | x | 57* | 48*
CCC(=O)Nc1nonc1-c1nc2ccccc2n1Cc1ccccc1 | -9 | -25 | -5 | 3 | -2 | x
O=C(c1ccco1)N1CCN(Cc2ccccc2C(F)(F)F)CC1 | 14 | 7 | 0 | -9 | 4 | x
Cc1ccc(-c2nnn3c2nc(NCCc2ccc(S(N)(=O)=O)cc2)c2ccccc23)cc1 | 55* | 8 | 3 | 4 | 7 | 4
O=C(N/C(=C/c1ccc([N+](=O)[O-])cc1)C(=O)N1CCOCC1)c1ccco1 | 3 | -57 | x | x | x | x
CCOc1ccccc1C1CC(=O)Nc2cc(C)c(C)cc21 (stereo not given) | 42* | 11 | x | x | x | 26*
COc1cccc(C2NC(=S)NC(C)=C2C(=O)c2ccccc2)c1OC (stereo not given) | 68* | 55 | 84* | 78* | 78* | 50*
COc1ccc(C2=Nn3c(nnc3C(F)(F)F)SC2)cc1 | 16 | -2 | x | x | x | x
CCCCC(=O)Nc1cnc(NC(=O)c2cccs2)cc1C | 5 | -101 | x | x | x | x
O=C(N/N=C/c1cc(Br)c(O)c(Br)c1O)c1ccc2c(c1)OCCO2 | 12 | -20 | x | x | x | x
O=C(Nc1ccncc1)C1CCCN(S(=O)(=O)c2cccc3cccnc23)C1 (stereo not given) | 56* | 47 | 85* | 76* | 70* | 46*
Cc1ccc2c(CN(C)Cc3cccc(F)c3)cc(=O)oc2c1C | 41* | -28 | x | x | x | 24*
CCCOc1nc2ccccc2cc1/C=C/C(=O)O | -1 | -19 | 3 | -7 | 2 | x
COc1cc(OC)cc(C(=O)c2c(C)c(C#N)c3ccccn23)c1 | 52* | 58 | x | x | x | 18
COc1cccc(CN2CC(C(=O)NCc3ncc(C)[nH]3)CCC2=O)c1 (stereo not given) | -7 | -7 | x | x | x | x
COc1cccc(N2CCN(C(=S)NCc3ccco3)CC2)c1 | 4 | -13 | 1 | 5 | 8 | x
O=C(O)CC(NC(=O)C12CC3CC(CC(C3)C1)C2)c1ccc(OC2CCCC2)cc1 (stereo not given) | 1 | -3 | 0 | -14 | 3 | x
CCC1=C/C(=C/c2sc3ccccc3[n+]2CC)CC(C)(C)C1 | -8 | -1 | 2 | -17 | 15 | x
COc1ccc(-n2nc(C#N)c(Cl)cc2=O)cc1 | 29* | -20 | 8 | 95* | 2 | 20
O=S(=O)(NCC1CCCO1)c1cc(Cl)ccc1Cl (stereo not given) | -4 | -45 | -5 | -24 | 3 | x
CC(=O)Nc1ccccc1OCC(=O)c1cc(C)n(Cc2cccs2)c1C | 26* | -51 | 62* | -17 | 82* | 15
O=C(CCl)N1CCCC1c1ccc2c(c1)OCCO2 (stereo not given) | 78* | 20 | x | x | x | 24*
CC1CCCN(S(=O)(=O)c2ccc(C(=O)Nc3nnc(-c4ccco4)o3)cc2)C1 (stereo not given) | 25* | 51 | x | x | x | 16
Cc1ccc(-c2nn(-c3ccccc3)cc2CO)cc1 | 3 | -55 | x | x | x | x
SMILES | IEC-6 tox | KLF5 inh | Ba/F3 V617F tox | APP 5UTR inh | BaF3 tox | IEC-6 tox confirm
CC(=O)c1c(N2CCN(C)CC2)[nH]c(-c2ccccc2)nc1=S | -4 | 7 | 0 | 4 | 1 | x
COc1ccc(COc2cc(-c3cccc(OC)c3)nc3ccc(NC(C)=O)cc23)cc1 | 10 | -5 | 4 | 0 | 7 | x
Cc1cccc(Nc2c3c(nc4ccccc24)CCC3)c1 | 7 | -21 | 4 | x | 1 | x
O=[N+]([O-])CC(c1ccc(F)cc1)c1c[nH]c2ccccc12 (stereo not given) | 47* | 32 | x | x | x | 29*
COc1ccc(OC)c(Nc2nc(C)nc3c2oc2ccccc23)c1 | 26* | -1 | x | x | x | 23*
O=C(c1ccco1)N1CCN(Cc2cccc3ccccc23)CC1 | 26* | 6 | x | x | x | 16

Screens from PubChem.
